High-throughput results as filed in PubChem BioAssay.
LAP4 TOR yeast: modulators of TOR pathway LAP4-GFP in S. cerevisiae; AID 2023; S. cerevisiae LAP4-GFP multiplex, flow cytometry GFP, 3 h; median GFP as percent of DMSO wells; GFP response vs DMSO, % at 10 µM; actives 0.34% (n = 320,000);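 active = GFP response vs DMSO above a set limit, about the screen mean plus 3 SD, cut at about 150% in these data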
AGP1 TOR yeast: modulators of TOR pathway AGP1-GFP in S. cerevisiae. S. cerevisiae AGP1-GFP multiplex flow cytometry, 3 h; GFP as percent of DMSO wells. GFP response vs DMSO, % at 10 µM. actives 0.02% (n = 320,000). AID 2066;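 active = GFP response relative to DMSO above a set limit, near screen average plus 3 SD, cut at about 150% in these data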;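 note: median GFP channel fluorescence of the gated AGP1 strain per well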
CIT2 TOR yeast: modulators of TOR pathway CIT2-GFP in S. cerevisiae; S. cerevisiae CIT2-GFP strain, flow cytometry, 3 h; 100 means same as DMSO wells; GFP response vs DMSO, % at 10 µM; actives 0.065% (n = 320,000); AID 2029;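 active = GFP response relative to DMSO above a set limit, near the screen mean plus 3 SD, cut at about 150% in these data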;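 note: ratio of well median GFP fluorescence to mean of DMSO wells on the plate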
MEP2-GFP yeast: alters MEP2-GFP fluorescence in TOR pathway yeast screen. actives 0.51% (n = 330,000). S. cerevisiae MEP2-GFP strain, flow cytometry GFP, 3 h; 100% = DMSO control level. GFP response vs DMSO, % at 10 µM;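 active = GFP response versus DMSO above a set limit, roughly screen mean plus 3 SD, cut at about 180% in these data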;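 note: median GFP fluorescence of the barcode-gated MEP2-GFP cells per well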
RPL19A TOR yeast: yeast TOR pathway RPL19A-GFP modulation; S. cerevisiae RPL19A-GFP strain, flow cytometry, 3 h; active compounds read low; percent response vs DMSO, % at 10 µM; actives 0.3% (n = 330,000); AID 2025;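 active = percent response vs DMSO below 50%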;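 note: median channel GFP fluorescence of the barcoded RPL19A-GFP strain; ratio of sample median GFP to plate DMSO average so 100% = DMSO; lower means less RPL19A-GFP as with rapamycin TOR inhibition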
Pemphigus Ab inh: blocks pemphigus antibody binding to human desmoglein-3. P32926. DSG3-coupled beads, scFv-anti-DSG3-GFP binding, flow cytometry; active compounds read low. binding (percent of control), % at 10 µM. actives 0.48% (n = 310,000);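 active = binding more than 3 SD below its plate's average and above zero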;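 note: hits lower antibody fragment binding to DSG3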
Target sequence (P32926 whole entry, looked up, the tested form may be a part): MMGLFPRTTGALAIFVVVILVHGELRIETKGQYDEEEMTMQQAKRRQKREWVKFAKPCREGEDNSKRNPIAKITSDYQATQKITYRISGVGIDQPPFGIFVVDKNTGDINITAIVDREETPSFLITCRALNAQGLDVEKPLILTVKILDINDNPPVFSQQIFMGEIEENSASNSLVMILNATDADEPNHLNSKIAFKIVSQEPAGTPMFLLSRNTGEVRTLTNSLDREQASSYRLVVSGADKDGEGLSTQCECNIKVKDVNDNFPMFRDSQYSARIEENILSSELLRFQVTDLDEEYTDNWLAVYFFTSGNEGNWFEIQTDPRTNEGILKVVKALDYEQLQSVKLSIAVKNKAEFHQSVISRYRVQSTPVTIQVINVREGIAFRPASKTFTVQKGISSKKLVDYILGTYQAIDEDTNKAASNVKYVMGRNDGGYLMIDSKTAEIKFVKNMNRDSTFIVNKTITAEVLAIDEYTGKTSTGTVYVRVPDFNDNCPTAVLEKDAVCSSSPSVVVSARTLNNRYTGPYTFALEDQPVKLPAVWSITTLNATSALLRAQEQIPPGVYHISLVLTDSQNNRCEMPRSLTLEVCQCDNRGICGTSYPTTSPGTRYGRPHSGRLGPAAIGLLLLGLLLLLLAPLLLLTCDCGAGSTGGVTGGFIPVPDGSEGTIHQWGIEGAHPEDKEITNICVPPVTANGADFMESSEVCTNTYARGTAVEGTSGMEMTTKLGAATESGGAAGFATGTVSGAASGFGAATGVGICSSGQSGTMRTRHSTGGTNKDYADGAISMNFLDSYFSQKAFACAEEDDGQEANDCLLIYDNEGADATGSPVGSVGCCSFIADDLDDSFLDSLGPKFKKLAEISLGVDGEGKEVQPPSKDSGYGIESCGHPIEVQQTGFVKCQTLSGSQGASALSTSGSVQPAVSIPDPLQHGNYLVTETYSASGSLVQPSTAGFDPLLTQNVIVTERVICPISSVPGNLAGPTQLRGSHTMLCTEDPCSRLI
LAP4 cherry2: reconfirmed LAP4-GFP TOR pathway modulator in yeast. shares compounds with LAP4 TOR yeast. S. cerevisiae LAP4-GFP strain, flow cytometry GFP, 3 h. GFP response vs DMSO, % at 10 µM. actives 20% (n = 590). AID 2621;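 active = GFP signal as percent of the solvent control above about 150%, meaning raised reporter expression, limit read from the data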;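 note: ratio of well median GFP fluorescence to plate DMSO mean so 100% = DMSO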
MEP2-GFP pick2: second confirmation of modulators of TOR reporter MEP2-GFP in yeast | shares compounds with LAP4 TOR yeast | actives 10% (n = 590) | S. cerevisiae MEP2-GFP strain, flow cytometry GFP, 3 h | AID 2622 | GFP response vs DMSO, % at 10 µM;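 active = GFP signal above 150% of the solvent control wells, that is a rise of more than half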;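 note: median channel GFP fluorescence of all gated yeast cells per well; ratio of median GFP to plate DMSO average so 100% = DMSO level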
RPL19A-GFP pick2: yeast RPL19A-GFP TOR reporter modulation, second cherry pick | shares compounds with LAP4 TOR yeast | S. cerevisiae RPL19A-GFP strain, flow cytometry GFP, 3 h; active compounds read low; 100% means same as DMSO wells | GFP response vs DMSO, % at 10 µM | actives 3% (n = 590);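 active = under 65% GFP response relative to DMSO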;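 note: median GFP channel fluorescence per well over the all cells gate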
CIT2-GFP pick2: second confirmation of modulators of TOR reporter CIT2-GFP in yeast. actives 8% (n = 590). S. cerevisiae CIT2-GFP strain, flow cytometry GFP, 3 h; DMSO control wells read 100%. AID 2624. GFP response vs DMSO, % at 10 µM. shares compounds with LAP4 TOR yeast;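 active = GFP response vs DMSO above about 150%, limit read from the data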;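 note: median green fluorescence per well over all gated yeast cells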
AGP1-GFP pick2: reconfirmed modulator of AGP1-GFP TOR reporter in yeast; shares compounds with LAP4 TOR yeast; S. cerevisiae AGP1-GFP strain, flow cytometry GFP, 3 h; percent response vs DMSO, % at 10 µM; 590 tested, under 10 active; AID 2643;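 active = over 150 percent of DMSO response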;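 note: median GFP channel fluorescence over all cells without mother daughter split; sample median GFP divided by mean DMSO control so 100% equals DMSO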
s288c autofluor: counter-screen for compound autofluorescence in yeast s288c cells; 610 tested, under 10 active; fluorescence change (kMESF span) at 33 µM; AID 2757; S. cerevisiae s288c, 520 nm autofluorescence, flow cytometry, 3 h; active compounds read high; zero means same as solvent-only cells; shares compounds with LAP4 TOR yeast;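 active = fluorescence span over the dose series, or activity score, above about 33, limit read from the data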
Starred values were filed as active, the others as inactive; i = inactive; nt = no result shown; + = active, no number. Compounds with a hit are over-represented: about 1.2% of the library has one in this group of screens.

SMILES	LAP4 TOR yeast	AGP1 TOR yeast	CIT2 TOR yeast	MEP2-GFP yeast	RPL19A TOR yeast	Pemphigus Ab inh	LAP4 cherry2	MEP2-GFP pick2	RPL19A-GFP pick2	CIT2-GFP pick2	AGP1-GFP pick2	others
CS(=O)(=O)Nc1cccc(C2=NN(S(C)(=O)=O)C(c3ccc4c(c3)OCO4)C2)c1 (configuration not stated)	91.5	94.0	102.1	103.8	97.3	96.0	nt	nt	nt	nt	nt
CCN1CCN(C(=O)C2=CC(c3ccc(OC)cc3)=NS(=O)(=O)N2C)CC1	167.4*	108.5	91.5	127.4	83.4	95.0	101.2	103.1	98.5	101.5	100.7
CCOC(=O)c1ccc(N(C(=O)c2ccco2)C(C(=O)NC2CCCC2)c2ccncc2)cc1 (configuration not stated)	100.3	100.6	101.1	94.9	102.2	95.5	nt	nt	nt	nt	nt
CC(=O)Oc1ccc2c(c1)Oc1cc(OC(C)=O)ccc1C21OC(=O)c2ccccc21	206.4*	110.8	164.1*	230.2*	109.2	i	148.3	174.7*	222.2	403.3*	119.0
COc1ccccc1OCCn1nnc2ccccc21	100.7	100.4	98.0	102.1	98.8	114.1	nt	nt	nt	nt	nt
Cc1ccc(N/N=C(\C#N)C(N)=S)c(C)c1	161.0*	101.0	90.2	142.4	84.0	95.7	166.3*	218.3*	86.5	136.3	127.5	s288c autofluor=4.11
Cc1ccc(NC(=O)N2CCC(NC(=O)C(C)(C)C)CC2)cc1	98.3	106.2	114.1	103.5	103.3	101.2	nt	nt	nt	nt	nt
Cc1ccc2c(c1)C(c1ccccc1)N(C(=O)CC(C)C)CC(=O)N2 (configuration not stated)	85.7	89.6	94.7	101.3	99.8	116.1	nt	nt	nt	nt	nt
CCn1c(CSc2n[nH]c(N)n2)nc2cc(C(=O)O)ccc21	124.6	104.2	109.1	178.4*	100.8	103.9	97.1	98.2	99.8	100.7	101.3
Cc1ccc(OCCC(=O)NNC(=O)c2cc(C)oc2C)cc1	109.9	95.5	77.8	88.6	92.7	97.6	nt	nt	nt	nt	nt
OCCC#Cc1c(-c2ccsc2)sc2ccccc12	159.2*	87.6	95.5	98.6	86.1	117.5	108.2	118.8	89.9	104.3	99.0
O=C(CCNC(=O)N1CCn2c1nc1ccccc12)NCc1ccc(F)cc1	85.5	17.4	100.3	119.0	59.8	97.0	101.0	104.8	99.8	100.7	96.5
CC1=NN(c2nc(C)cc(C)n2)C(=O)C1CCC(C)C (configuration not stated)	98.8	99.4	101.2	108.5	97.5	93.3	nt	nt	nt	nt	nt
COc1cccc(NC(=O)C(C#N)Cc2ccncc2)c1 (configuration not stated)	97.8	113.7	99.8	94.0	103.8	108.3	nt	nt	nt	nt	nt
O=C(Cc1ccc([N+](=O)[O-])cc1)Nc1ccc2c(c1)OCO2	113.0	112.3	95.3	106.4	100.7	97.5	nt	nt	nt	nt	nt
Cn1c(=O)c2ncn(CC(=O)N=Nc3c(O)[nH]c4ccccc34)c2n(C)c1=O	102.4	109.6	107.8	117.1	109.9	nt	nt	nt	nt	nt	nt
O=C(Nc1nc2ccccc2s1)c1cccc(S(=O)(=O)N2CCc3ccccc32)c1	107.3	100.7	99.4	103.5	102.0	87.7	nt	nt	nt	nt	nt
Cc1ccc(-c2ccc3c(c2)O[C@H](CN(C)Cc2cncnc2)[C@@H](C)CN([C@H](C)CO)S3(=O)=O)cc1	nt	nt	nt	nt	nt	103.0	nt	nt	nt	nt	nt
CCN1CCN(c2cc(C)c3cc(NC(=O)c4cccc(OC)c4)ccc3n2)CC1	99.5	48.6	90.3	153.9	59.9	92.1	102.2	96.1	100.6	118.2	98.8
O=C1C(Cl)=C(Nc2ccccc2O)C(=O)N1c1ccccc1	114.5	104.2	102.0	107.4	98.3	125.0	nt	nt	nt	nt	nt	s288c autofluor=0.1
O=c1c2sc(-c3ccccc3)cc2nc2n1CCCCC2	126.7	95.0	92.0	97.2	92.8	107.1	nt	nt	nt	nt	nt
COc1ccc(C2=NN(C(=O)c3ccccc3)C(c3ccc(OC)c(OC)c3)C2)c(OC(C)=O)c1 (configuration not stated)	101.1	83.0	113.2	+	95.4	90.3	102.2	104.8	100.0	104.3	98.8
Cc1c(N2C(=O)/C(=C\c3ccccc3O)SC2=S)c(=O)n(-c2ccccc2)n1C	169.8*	93.2	107.9	96.2	95.3	99.5	nt	nt	nt	nt	nt	s288c autofluor=0.6
O=C1CCCC(=O)N1c1ccc(O)cc1	97.2	102.3	100.5	97.3	103.4	99.2	nt	nt	nt	nt	nt
COc1ccc(F)cc1C(=O)C1CCCN(Cc2cnc(N3CCCC3)s2)C1 (configuration not stated)	102.7	105.6	97.6	104.5	97.7	100.7	nt	nt	nt	nt	nt
SMILES	LAP4 TOR yeast	AGP1 TOR yeast	CIT2 TOR yeast	MEP2-GFP yeast	RPL19A TOR yeast	Pemphigus Ab inh	LAP4 cherry2	MEP2-GFP pick2	RPL19A-GFP pick2	CIT2-GFP pick2	AGP1-GFP pick2	others
O=[N+]([O-])c1ccc(N2CCN(Cc3ccccc3)CC2)c2c1no[n+]2[O-]	nt	nt	nt	nt	nt	109.9	nt	nt	nt	nt	nt
NS(=O)(=O)c1ccc(N2CCOCC2)c(C(=O)NCc2ccc3c(c2)OCO3)c1	nt	nt	nt	nt	nt	102.3	nt	nt	nt	nt	nt
Cc1ccc(C(=O)O/N=C(\N)Cc2cccs2)c(Cl)c1	232.4*	53.7	128.7	107.7	87.1	115.7	nt	nt	nt	nt	nt	s288c autofluor=0.9
COc1cc(NC(=O)c2ccccc2[N+](=O)[O-])ccc1NC(=O)c1cc2ccccc2o1	108.3	105.7	107.1	118.4	106.4	nt	nt	nt	nt	nt	nt	s288c autofluor=0.1
O=C1C=CC(=O)N1c1ccc(OC(F)F)cc1	152.4*	77.1	71.8	86.6	87.0	61.7*	205.8*	131.4	86.8	117.6	88.2	s288c autofluor=1.7
COc1cccc(NC(=O)CC(=O)c2ccccc2)c1	98.4	91.4	95.6	99.9	97.3	99.7	105.8	103.2	100.0	92.7	93.8
Cc1ccc(Cl)cc1NC(=O)Cn1cc(C(F)(F)F)cc(Cl)c1=O	90.1	93.4	95.2	94.7	99.4	97.4	nt	nt	nt	nt	nt
COc1ccc(OC)c(S(=O)(=O)ON2C(=O)c3ccccc3C2=O)c1	181.6*	78.1	79.7	87.0	101.3	289.9	nt	nt	nt	nt	nt	s288c autofluor=17.8
